Source: PubChem BioAssay
Activity calls are given as the source filed them. Unless noted, the rule behind the calls is not given here.

What was measured:
[1] = system: XIP peptide (Xip251-270) binding; assay: small-molecule binders of XIP peptide, primary screen, biochemical, small-molecule microarray, fluorescence 635/667 nm, 0.1 µg/mL protein (AID 1182); details: fluorescent protein binding, 635 nm, higher = more signal, called active from +8 up or from −8 down
XIP peptide (Xip251-270) = assay: small-molecule binders of XIP peptide, primary screen, biochemical, small-molecule microarray, fluorescence 635/667 nm, 0.5 µg/mL protein (AID 1183); details: small-molecule microarray binding, fluorescence 635 nm; higher = more signal
[2] = Plasmodium falciparum growth inhibition, primary screen, strain 3D7, DAPI fluorescence, 100 nL (AID 1184);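 note: parasites grown inside human red blood cells in medium with human serum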; details: P. falciparum 3D7 growth, 3 d, higher = more signal
[3] = molecular target: Homeobox protein Hox-A13 (Mus musculus) (UniProt Q62424); assay: inhibitors of HoxA13-DNA binding, primary screen, biochemical, fluorescence polarization, labeled oligonucleotide (AID 1185); details: 15 min, higher = more signal, called active from +8 up or from −8 down
Chain of Homeobox protein Hox-A13 (Mus musculus) (Q62424 whole entry, looked up): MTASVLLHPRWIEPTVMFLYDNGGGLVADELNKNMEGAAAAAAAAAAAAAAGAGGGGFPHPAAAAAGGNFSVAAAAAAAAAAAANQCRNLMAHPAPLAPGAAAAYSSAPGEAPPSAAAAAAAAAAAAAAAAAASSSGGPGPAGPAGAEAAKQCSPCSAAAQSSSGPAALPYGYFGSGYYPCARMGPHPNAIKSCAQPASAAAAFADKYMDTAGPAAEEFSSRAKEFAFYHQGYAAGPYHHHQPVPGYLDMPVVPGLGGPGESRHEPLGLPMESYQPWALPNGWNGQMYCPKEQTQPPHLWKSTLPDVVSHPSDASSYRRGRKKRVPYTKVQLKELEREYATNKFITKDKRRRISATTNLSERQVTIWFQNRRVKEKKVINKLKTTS

[4] = inhibitors of hydroxyurea-induced Chk1 phosphorylation, primary screen, imaging, HeLa, phospho-Chk1 antibody, percent positive cells (AID 1186); details: hydroxyurea-induced phospho-Chk1 immunofluorescence imaging, higher = more signal
[5] = inhibitors of hydroxyurea-induced Chk1 phosphorylation, primary screen, imaging, HeLa, phospho-Chk1 nuclear intensity (AID 1187); details: hydroxyurea-induced phospho-Chk1 immunofluorescence imaging, higher = more signal

CCOC(=O)C1=C[C@@H](C(C)(C)C)N(S(=O)(=O)c2ccc(C)cc2)[C@H]1c1ccc(C)cc1
composite z-score [1]: 0.177 (inactive)
composite z-score (XIP peptide (Xip251-270)): 0.325
z-score [2]: -2.07
z-score [3]: -0.0064 (inactive)
z-score [4]: 0.0978 (inactive)
z-score [5]: -0.184 (inactive)

COc1ccc(C#Cc2ccc3c(c2)[C@]2(C(=O)N3)[C@H](C(=O)N3CCCCCCC3)[C@H]3C(=O)O[C@H](c4ccccc4)[C@H](c4ccccc4)N3[C@@H]2c2ccc(O)cc2)cc1
composite z-score [1]: 2.34 (inactive)
composite z-score (XIP peptide (Xip251-270)): 0.755
z-score [2]: -1.56
z-score [3]: 0.625 (inactive)
z-score [4]: -0.25 (inactive)
z-score [5]: -0.372 (inactive)

COC(=O)C1=CC(CCCO)=CC(c2ccc(CN3CCCC3)cc2)N(Cc2cc3c(cc2Br)OCO3)C=C1C(=O)OC (stereo unspecified)
composite z-score [1]: 2.27 (inactive)
composite z-score (XIP peptide (Xip251-270)): 0.727
z-score [2]: -1.41
z-score [3]: -3.44 (inactive)
z-score [4]: 0.119 (inactive)
z-score [5]: 0.656 (inactive)

[N-]=[N+]=NCc1ccccc1[C@@H]1OC(c2ccc(OCCCO)cc2)=N[C@]1(Cc1ccccc1N=[N+]=[N-])C(=O)NCCN1CCOCC1
composite z-score [1]: 0.24 (inactive)
composite z-score (XIP peptide (Xip251-270)): 0.878
z-score [2]: -2.45
z-score [3]: -4.64 (inactive)
z-score [4]: -0.276 (inactive)
z-score [5]: -0.22 (inactive)

CC(C)[C@H]1NC(=O)[C@@]23C(=O)N[C@@H](Cc4ccccc4)C2[C@H](C)[C@@]2(C)O[C@H]2C3/C=C/C/C=C\CNC(=O)[C@H](Cc2ccccc2)NC1=O (stereo partly specified)
composite z-score [1]: 0.21 (inactive)
composite z-score (XIP peptide (Xip251-270)): 0.763
z-score [2]: -2.45
z-score [3]: -5.69 (inactive)
z-score [4]: 0.174 (inactive)
z-score [5]: 0.5 (inactive)

NCCCCCNC(=O)[C@@H]1C[C@@H]2C(=O)N3CCC[C@H]3C(=O)N2[C@@H]1c1ccc(O)cc1
composite z-score [1]: 0.0353 (inactive)
composite z-score (XIP peptide (Xip251-270)): 0.0129
z-score [2]: 0.0766
z-score [3]: -1.74 (inactive)
z-score [4]: 0.299 (inactive)
z-score [5]: 0.235 (inactive)

CC(=O)n1cc(C(O)C2C=CC3C(=O)N(c4ccccc4)C(=O)C3N2Nc2ccc(C(C)C)cc2)c2ccccc21 (stereo unspecified)
composite z-score [1]: 0.18 (inactive)
composite z-score (XIP peptide (Xip251-270)): 0.755
z-score [2]: -0.15
z-score [3]: -2.7 (inactive)
z-score [4]: 0.417 (inactive)
z-score [5]: 0.2 (inactive)

C[C@@H]1ON(c2ccc(I)cc2)[C@H](c2ccc(OC(=O)OC(C)(C)C)cc2)[C@H]1C(=O)N1C(=O)OC[C@H]1Cc1ccccc1
composite z-score [1]: 0.589 (inactive)
composite z-score (XIP peptide (Xip251-270)): 0.515
z-score [2]: -2.13
z-score [3]: -0.866 (inactive)
z-score [4]: -1.08 (inactive)
z-score [5]: -0.859 (inactive)

COc1cccc(/C=C(\C#N)C(=O)Nc2c(C)n(C)n(-c3ccccc3)c2=O)c1
composite z-score [1]: 0.0887 (inactive)
composite z-score (XIP peptide (Xip251-270)): 0.438
z-score [2]: 0.393
z-score [3]: -0.75 (inactive)
z-score [4]: -0.252 (inactive)
z-score [5]: -0.13 (inactive)

CN1C(=O)C2C=CC(C(O)c3cc(C(F)(F)F)cc(C(F)(F)F)c3)N(NC(=O)OC(C)(C)C)C2C1=O (stereo unspecified)
composite z-score [1]: 1.07 (inactive)
composite z-score (XIP peptide (Xip251-270)): 0.623
z-score [2]: -1.32
z-score [3]: -5.04 (inactive)
z-score [4]: 0.0279 (inactive)
z-score [5]: 0.275 (inactive)

COCCOC(=O)N1C(=O)[C@@]2(c3cc(C#CC4=CCCCC4)ccc31)[C@H](C(=O)N1CCCCCCC1)[C@H]1C(=O)O[C@H](c3ccccc3)[C@H](c3ccccc3)N1[C@@H]2c1ccc(OCCO)cc1
composite z-score [1]: -0.404 (inactive)
composite z-score (XIP peptide (Xip251-270)): 0.56
z-score [2]: -2.01
z-score [3]: -15.8 (active)
z-score [4]: 0.0039 (inactive)
z-score [5]: -0.192 (inactive)

NC(=O)NCC#Cc1ccc2c(c1)[C@]1(C(=O)N2)[C@H](C(=O)N2CCN(c3ncccn3)CC2)[C@H]2C(=O)O[C@H](c3ccccc3)[C@H](c3ccccc3)N2[C@@H]1c1ccc(OCCO)cc1
composite z-score [1]: -0.134 (inactive)
composite z-score (XIP peptide (Xip251-270)): 0.193
z-score [2]: -0.232
z-score [3]: -1.02 (inactive)
z-score [4]: -0.216 (inactive)
z-score [5]: -0.0071 (inactive)

CN1C(=O)C2C(C1=O)C1C=C(CCCO)C2C(c2cccs2)N1Cc1cc2c(cc1Br)OCO2 (stereo unspecified)
composite z-score [1]: 0.0841 (inactive)
composite z-score (XIP peptide (Xip251-270)): 0.757
z-score [2]: -0.654
z-score [3]: -8.9 (active)
z-score [4]: 0.214 (inactive)
z-score [5]: 0.228 (inactive)

CC1CC/C=C\[C@H]2OC34C=CCN(CCN5CCOCC5)C(=O)[C@H]3N(C(C)CO)C(=O)[C@@H]4C2C(=O)O1 (stereo partly specified)
composite z-score [1]: -0.153 (inactive)
composite z-score (XIP peptide (Xip251-270)): 0.371
z-score [2]: -0.359
z-score [3]: -5.12 (inactive)
z-score [4]: 0.16 (inactive)
z-score [5]: 0.219 (inactive)

CN1C(=O)[C@@H]2[C@@H](CC(COc3ccccc3)=C([C@H](O)CCc3ccccc3)[C@@H]2CO)C1=O
composite z-score [1]: -0.221 (inactive)
composite z-score (XIP peptide (Xip251-270)): 0.365
z-score [2]: -0.0804
z-score [3]: -6.39 (inactive)
z-score [4]: -1.25 (inactive)
z-score [5]: -1.34 (inactive)

C=CCC(OC(C)=O)[C@@H]1[C@@H](N(Cc2cccc3ccccc23)C(=O)Cc2ccc(F)cc2)c2cc(OCCCO)ccc2N1C(=O)c1ccc(-c2ccccc2)cc1 (stereo partly specified)
composite z-score [1]: -1.31 (inactive)
composite z-score (XIP peptide (Xip251-270)): -1.14
z-score [2]: -1.69
z-score [3]: -1.09 (inactive)
z-score [4]: 0.19 (inactive)
z-score [5]: -0.39 (inactive)

O=C1[C@@H]2[C@@H](CC(COc3ccccc3)=C3[C@@H](CCc4ccccc4)OB(O)C[C@@H]32)C(=O)N1Cc1ccccc1
composite z-score [1]: 0.318 (inactive)
composite z-score (XIP peptide (Xip251-270)): 0.387
z-score [2]: 1.31
z-score [3]: -5.54 (inactive)
z-score [4]: -0.242 (inactive)
z-score [5]: -0.22 (inactive)

NC(=O)[C@@H]1[C@H]2C(=O)O[C@H](c3ccccc3)[C@H](c3ccccc3)N2[C@H](c2ccc(OCCO)cc2)[C@@]12C(=O)Nc1ccc(C#CCCO)cc12
composite z-score [1]: 0.198 (inactive)
composite z-score (XIP peptide (Xip251-270)): 0.808
z-score [2]: 0.195
z-score [3]: -4.88 (inactive)
z-score [4]: -0.504 (inactive)
z-score [5]: -0.804 (inactive)

CCOC(=O)C[C@H]1[C@H](OC(=O)c2cc3ccccc3oc2=O)[C@@H](NC(=O)c2ccc3ccccc3c2)c2cc(OCCCO)ccc2N1C(=O)Cc1ccc(OC)cc1
composite z-score [1]: 0.515 (inactive)
composite z-score (XIP peptide (Xip251-270)): 0.335
z-score [2]: -0.791
z-score [3]: -2.96 (inactive)
z-score [4]: 0.204 (inactive)
z-score [5]: -0.322 (inactive)

COCC1C2CC[C@H]3C(OCc4ccc(OC)cc4)OC[C@]4(C)[C@H]3C2=C(CN4C(=O)OC(C)(C)C)[C@H](C)C1COC (stereo partly specified)
composite z-score [1]: -0.272 (inactive)
composite z-score (XIP peptide (Xip251-270)): 0.682
z-score [2]: -0.821
z-score [3]: -4.09 (inactive)
z-score [4]: -0.615 (inactive)
z-score [5]: -0.719 (inactive)

C=CCC(OC(C)=O)[C@@H]1[C@@H](N(Cc2ccc(-c3cccc(C(F)(F)F)c3)o2)C(=O)c2ccc(C)cc2)c2cc(OCCCO)ccc2N1C(=O)Cc1ccc(OC)cc1 (stereo partly specified)
composite z-score [1]: -0.635 (inactive)
composite z-score (XIP peptide (Xip251-270)): -0.0047
z-score [2]: -0.549
z-score [3]: -0.791 (inactive)
z-score [4]: -0.159 (inactive)
z-score [5]: 0.0947 (inactive)
